Reference: PubChem BioAssay (NCI)
Compounds without any hit were thinned out: in the full panel of roughly 83,000, 20% have a hit.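 Compound tested at a single concentration for 48 hours in 96-well plates; a percent growth value below 10 was scored as active.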 Values without a mark were called inactive. Active and inactive are the calls of the source.

Assays:
Assay in all cases: NCI-60 one-dose screen, 48 h (100 = growth as untreated, 0 = no growth, -100 = all killed)
Settings in all cases: 10 µM unless noted
NCI-H23 lung = tested on: NCI-H23 lung
NCI-H226 lung = tested on: NCI-H226 lung
NCI-H322M lung = tested on: NCI-H322M lung
HOP-62 NSCLC = tested on: HOP-62 NSCLC
NCI-H460 lung = tested on: NCI-H460 lung
HOP-92 NSCLC = tested on: HOP-92 NSCLC
NCI-H522 lung = tested on: NCI-H522 lung
A549/ATCC NSCLC = tested on: A549/ATCC NSCLC
786-0 renal = tested on: 786-0 renal
COLO 205 colon = tested on: COLO 205 colon
DU-145 prostate = tested on: DU-145 prostate
MALME-3M melanoma = tested on: MALME-3M melanoma
MDA-MB-231 breast = tested on: MDA-MB-231 breast
RXF 393 renal = tested on: RXF 393 renal
SF-268 CNS = tested on: SF-268 CNS
SF-295 CNS = tested on: SF-295 CNS
SF-539 CNS = tested on: SF-539 CNS
UACC-257 melanoma = tested on: UACC-257 melanoma
M14 melanoma = tested on: M14 melanoma

SMILES: C=CCn1c(SCC(=O)Nc2ccc(C(=O)/C=C/c3cc(OC)c(OC)c(OC)c3)cc2)nnc1-c1ccc(OC)cc1
- growth (NCI-H23 lung): 22.2%
- growth (NCI-H226 lung): -36.5% (active)
- growth (NCI-H322M lung): 17.3%
- growth (HOP-62 NSCLC): -32.5% (active)
- growth (NCI-H460 lung): 0.762% (active)
- growth (HOP-92 NSCLC): 21.3%
- growth (NCI-H522 lung): -16.8% (active)
- growth (A549/ATCC NSCLC): 4.04% (active)
- growth (786-0 renal): -30.8% (active)
- growth (COLO 205 colon): -7.79% (active)
- growth (DU-145 prostate): 5.32% (active)
- growth (MALME-3M melanoma): 46.1%
- growth (MDA-MB-231 breast): 13.8%
- growth (RXF 393 renal): -81.6% (active)
- growth (SF-268 CNS): 5.5% (active)
- growth (SF-295 CNS): -21.4% (active)
- growth (SF-539 CNS): -17.6% (active)
- growth (UACC-257 melanoma): 13.6%
- growth (M14 melanoma): 6.88% (active)

SMILES: O=C(CNc1cccnc1)Nc1ccc(C(=O)/C=C/c2ccc(Cl)cc2)cc1
- growth (NCI-H23 lung): 91.7%
- growth (NCI-H226 lung): 86.4%
- growth (NCI-H322M lung): 95.9%
- growth (HOP-62 NSCLC): 107%
- growth (NCI-H460 lung): 93.5%
- growth (HOP-92 NSCLC): 90.7%
- growth (NCI-H522 lung): 89.4%
- growth (A549/ATCC NSCLC): 88.3%
- growth (786-0 renal): 105%
- growth (COLO 205 colon): 106%
- growth (DU-145 prostate): 103%
- growth (MALME-3M melanoma): 89.3%
- growth (MDA-MB-231 breast): 77%
- growth (RXF 393 renal): 98.8%
- growth (SF-268 CNS): 91.4%
- growth (SF-295 CNS): 93.9%
- growth (SF-539 CNS): 99.6%
- growth (UACC-257 melanoma): 105%
- growth (M14 melanoma): 88.4%

SMILES: Cc1ccn2cc(Cc3cc(=O)oc4c3ccc3ccccc34)c(=O)nc2c1
- growth (NCI-H23 lung): 96.6%
- growth (NCI-H226 lung): 96.6%
- growth (NCI-H322M lung): 101%
- growth (HOP-62 NSCLC): 91.7%
- growth (NCI-H460 lung): 106%
- growth (HOP-92 NSCLC): 98.8%
- growth (NCI-H522 lung): 75.1%
- growth (A549/ATCC NSCLC): 89.9%
- growth (786-0 renal): 95.5%
- growth (COLO 205 colon): 102%
- growth (DU-145 prostate): 110%
- growth (MALME-3M melanoma): 99.8%
- growth (MDA-MB-231 breast): 97.6%
- growth (RXF 393 renal): 106%
- growth (SF-268 CNS): 94.8%
- growth (SF-295 CNS): 96.1%
- growth (SF-539 CNS): 93.7%
- growth (UACC-257 melanoma): 86.3%
- growth (M14 melanoma): 96.8%

SMILES: Cc1ccc2c(C3C(C#N)=C(N)Oc4cc5ccccc5cc43)cc(=O)oc2c1 (stereo unspecified)
- growth (NCI-H23 lung): 41%
- growth (NCI-H226 lung): 87.8%
- growth (NCI-H322M lung): 42.7%
- growth (HOP-62 NSCLC): 30.1%
- growth (NCI-H460 lung): 12.5%
- growth (HOP-92 NSCLC): 75.7%
- growth (NCI-H522 lung): 7.76% (active)
- growth (A549/ATCC NSCLC): 25.1%
- growth (786-0 renal): 26.2%
- growth (COLO 205 colon): 2.72% (active)
- growth (DU-145 prostate): 16%
- growth (MALME-3M melanoma): 66.4%
- growth (MDA-MB-231 breast): 50.6%
- growth (RXF 393 renal): -11% (active)
- growth (SF-268 CNS): 54.6%
- growth (SF-295 CNS): 9.32% (active)
- growth (SF-539 CNS): 2.31% (active)
- growth (UACC-257 melanoma): 67.8%
- growth (M14 melanoma): 0.37% (active)
